Reference: PubChem BioAssay (Tox21)
Records with an inconclusive call do not appear. The source made the active and inactive calls. Unless noted, calls follow the shape of the dose curve; as a rule, active = well fitted curve in the direction sought with a large enough effect in the repeat runs; inconclusive = weak or mixed curves; inactive = no such curve, though single readings can be large; an effect the other way counts as inactive or inconclusive.

Experiments:
[1] = qHTS assay to identify small molecule antagonists of the estrogen receptor alpha (ER-alpha) signaling pathway using the BG1 cell line in the presence of 0.1 nM 17-beta-estradiol - cell viability counter screen (AID 1259241); also: nearly all actives have a fitted effect of over 40% in size; also: potency is read from the fitted curve at half-maximal effect
Outline: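 The cell line endogenously expresses full-length ER-alpha and carries four EREs driving luciferase. Cells are cultured 5 days hormone-free, treated 22 hr with compounds and 0.1 nM estradiol, then viability is read by fluorescence.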

[2] = qHTS assay to identify small molecule antagonists of the androgen receptor (AR) signaling pathway using the MDA cell line in the presence of 0.5 nM R1881 - cell viability counter screen (AID 1259242); also: nearly all actives have a fitted effect of over 45% in size; also: potency is read from the fitted curve at half-maximal effect
Outline: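 Fluorescence from CellTiter-Fluor, which reports protease activity of live cells, was read 30 min after reagent addition to MDA-kb2 cells that had been incubated 16 hr with compound and 0.5 nM R1881.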

[3] = target: Estrogen receptor (Homo sapiens) (UniProt P03372); test: qHTS assay to identify small molecule antagonists of the estrogen receptor alpha (ER-alpha) signaling pathway using the BG1 cell line in the presence of 0.1 nM 17-beta-estradiol (AID 1259244); also: nearly all actives have a fitted effect of over 50% in size; also: potency is read from the fitted curve at half-maximal effect
Outline: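 Quantitative high-throughput screen in VM7Luc4E2 cells: compound plus 0.1 nM E2 (final), 22 h, 37C, 5% CO2; ONE-Glo added, 30 min room temperature, luminescence measured.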

[4] = qHTS assay to identify small molecule phospholipidosis (PLD) inducers (AID 1259344; active = well fitted curve in the direction sought with a large enough effect; an effect the other way counts as inactive or inconclusive)
Outline: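 HepG2 cells on collagen I, attached 4 h at 37 C, were co-treated with compound and LipidTOX Red dye for 24 h at 37 C, then fixed with paraformaldehyde plus Hoechst 33342 and imaged by high-content microscopy for phospholipid accumulation.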

[5] = qHTS assay to identify small molecule HDAC inhibitors (AID 1259364); also: nearly all actives have a fitted effect of over 45% in size; also: potency is read from the fitted curve at half-maximal effect; as to activity change, negative = inhibition: top concentration of the series differs between compounds
Outline: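 Endogenous HDAC class I/II activity was measured in wild-type HCT-116 cells by HDAC-Glo luminescence after 2 h compound treatment.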

[6] = qHTS assay to identify small molecule HDAC inhibitors - cell viability counter screen (AID 1259365); also: series mostly up to about 92 µM; nearly all actives have a fitted effect of over 50% in size
Outline: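 Viability readout: CellTiter-Glo luminescence. Wild-type HCT-116 cells, 2hr compound treatment following overnight attachment at 37 C.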

[7] = qHTS assay to identify small molecule agonists of the sonic hedgehog signaling (Shh) pathway - cell viability counter screen (AID 1259366); also: nearly all actives have a fitted effect of over 50% in size; also: potency is read from the fitted curve at half-maximal effect
Outline: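 Viability measured fluorometrically (CellTiter-Fluor, 1hr, 37C) in 3T3 Gli1-Luc reporter cells after 23hr compound exposure within a 24hr incubation at 37C/5% CO2.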

[8] = qHTS assay to identify small molecule antagonists of the sonic hedgehog signaling (Shh) pathway - cell viability counter screen (AID 1259367); also: nearly all actives have a fitted effect of over 55% in size; also: potency is read from the fitted curve at half-maximal effect
Outline: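 NIH/3T3-derived Gli1-Luc reporter cells (2,000 per well) rested 4 hr at 37 C, then received DMSO compounds plus conditioned medium. After 23 hr of treatment, CellTiter-Fluor was added for 1 hr at 37C and fluorescence read.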

[9] = qHTS assay to identify small molecule agonists of the sonic hedgehog signaling (Shh) pathway (AID 1259368; calls by dose curve;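 also: NIH/3T3-derived 3T3Gli1-Luc cells carrying a stable Gli1-driven firefly luciferase reporter; series mostly up to about 92 µM; nearly all actives have a fitted effect of over 15% in size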)
Outline: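 Luminescent signal was taken as a measure of Gli1-controlled luciferase expression in stably transfected NIH/3T3-derived cells that had been treated for 24 hr with compounds delivered in DMSO.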

[10] = target: Estrogen receptor beta (Homo sapiens) (UniProt Q92731); test: qHTS assay to identify small molecule agonists of the estrogen receptor beta (ER-beta) signaling pathway (AID 1259377; active = well fitted activation curve with a large enough effect in the signal ratio in the repeat runs, not every such curve was filed as active; the % refers to the signal ratio)
Outline: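 A UAS-controlled beta-lactamase reporter in ER-beta-UAS-bla HEK293T cells reports receptor activation. Compounds act for 16 hr at 37C in 2% charcoal-stripped serum, and a FRET substrate is read by fluorescence after 2 hours.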

[11] = target: Estrogen receptor beta (Homo sapiens) (UniProt Q92731); test: qHTS assay to identify small molecule antagonists of the estrogen receptor beta (ER-beta) signaling pathway (AID 1259378; active = well fitted inhibition curve with a large enough effect in the signal ratio in the repeat runs, not every such curve was filed as active; the % refers to the signal ratio; also: potency is read from the fitted curve at half-maximal effect)
Outline: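 ER-beta-UAS-bla HEK293T (GripTite) cells in 2% charcoal-stripped FBS medium were preincubated 6 hr at 37C, dosed with compound, then stimulated with 1 nM E2 (final) for 16 hr; beta-lactamase reporter read by B/G FRET fluorescence after 2 hr substrate loading.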

[12] = qHTS assay to identify small molecule antagonists of the estrogen receptor beta (ER-beta) signaling pathway - cell viability counter screen (AID 1259382); also: nearly all actives have a fitted effect of over 55% in size; also: potency is read from the fitted curve at half-maximal effect; as to activity change, negative = cytotoxicity: series mostly up to about 92 µM
Outline: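 Tox21 10K library tested in qHTS format on ER-beta-bla HEK293T cells stimulated with 1nM E2; 16 hr treatment at 37C. Same-well CellTiter-Glo luminescence served as the cell viability measure.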

[13] = target: Estrogen receptor (Homo sapiens) (UniProt P03372); test: qHTS assay to identify small molecule agonists of the estrogen receptor alpha (ER-alpha) signaling pathway in the presence of an antagonist (AID 1259383; calls by dose curve; also: top concentration of the series differs between compounds; nearly all actives have a fitted effect of over 15% in size)
Outline: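 In VM7Luc4E2 cells, 4,000 per well, compounds at 15 concentrations were co-incubated 22hr at 37C with 10.0nM final ICI-182,780. Luminescence from the stably transfected 4×ERE-luciferase reporter was recorded 30min after ONE-Glo addition.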

[14] = qHTS assay to identify small molecule agonists or antagonists of the thyroid stimulating hormone receptor (TSHR) signaling pathway - wild type cell line counter screen (AID 1259384; calls by dose curve)
Outline: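 Wild-type HEK293 cells were plated 18 h at 37 C/5% CO2, pin-dosed with compound plus Ro20-1724 medium, held 30 min at room temperature, then given cAMP-d2 and anti-cAMP-cryptate; fluorescence was read after 1 h. Fifteen concentrations, triplicate.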

[15] = target: Thyrotropin receptor (Homo sapiens) (UniProt P16473); test: qHTS assay to identify small molecule antagonists of the thyroid stimulating hormone receptor (TSHR) signaling pathway (AID 1259385; calls by dose curve; also: nearly all actives have a fitted effect of over 20% in size; also: potency is read from the fitted curve at half-maximal effect)
Outline: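 TSHR-HEK293 cells were plated and held 18 h at 37C/5% CO2, then given compound plus Ro20-1724 and stimulated with TSH at 1.5 ng/mL final. After 30 min at room temperature, cAMP was detected with cAMP-d2/anti-cAMP-cryptate (1 h) by fluorescence.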

[16] = qHTS assay to identify small molecule antagonists of the sonic hedgehog signaling (Shh) pathway (AID 1259369; calls by dose curve; also: nearly all actives have a fitted effect of over 45% in size; also: potency is read from the fitted curve at half-maximal effect)
Outline: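 Screening used 3T3Gli1-Luc cells at 2,000 per well, compounds delivered in DMSO, and conditioned medium as agonist stimulus; plates incubated 24hr at 37 C and 5% CO2 before a 30min luciferase step.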

[17] = qHTS assay to identify small molecule agonists of the estrogen receptor beta (ER-beta) signaling pathway - cell viability counter screen (AID 1259380); also: nearly all actives have a fitted effect of over 30% in size; also: potency is read from the fitted curve at half-maximal effect
Outline: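 Viability of ER-beta-UAS-bla HEK293T cells was determined by CellTiter-Glo luminescence following 16 hr treatment with test compounds at 37C.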

[18] = qHTS assay to identify small molecule agonists of the androgen receptor (AR) signaling pathway in the presence of an antagonist - cell viability counter screen (AID 1259379); also: nearly all actives have a fitted effect of over 25% in size; also: potency is read from the fitted curve at half-maximal effect;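 as to activity change, negative = cytotoxicity: MDA-kb2 human breast cancer cells carrying an MMTV luciferase reporter; series mostly up to about 92 µM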
Outline: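 In MDA-kb2 cells (human breast carcinoma, MMTV-luciferase), compounds at 15 concentrations plus 3.0uM nilutamide; 16 hr, 37C, 0% CO2; CellTiter-Fluor fluorescence read for viability.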
% is scaled to controls: 0 for no effect and ±100 for the full control effect.

Chain of Estrogen receptor beta (Homo sapiens) (Q92731 whole entry, looked up): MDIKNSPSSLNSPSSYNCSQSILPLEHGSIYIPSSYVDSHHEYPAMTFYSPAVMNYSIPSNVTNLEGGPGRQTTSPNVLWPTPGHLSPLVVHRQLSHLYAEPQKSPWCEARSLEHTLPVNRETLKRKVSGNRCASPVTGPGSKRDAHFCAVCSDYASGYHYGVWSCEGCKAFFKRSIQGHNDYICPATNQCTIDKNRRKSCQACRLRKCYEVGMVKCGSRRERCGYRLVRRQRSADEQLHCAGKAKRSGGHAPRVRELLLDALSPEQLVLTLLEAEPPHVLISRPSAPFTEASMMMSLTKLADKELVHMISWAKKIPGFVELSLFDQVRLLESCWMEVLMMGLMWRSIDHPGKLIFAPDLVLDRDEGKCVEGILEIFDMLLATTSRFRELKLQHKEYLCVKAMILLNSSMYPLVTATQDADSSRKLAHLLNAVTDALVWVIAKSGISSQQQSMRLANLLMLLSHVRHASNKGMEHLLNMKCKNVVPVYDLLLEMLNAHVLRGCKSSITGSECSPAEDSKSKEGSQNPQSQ
Chain of Estrogen receptor (Homo sapiens) (P03372 whole entry, looked up): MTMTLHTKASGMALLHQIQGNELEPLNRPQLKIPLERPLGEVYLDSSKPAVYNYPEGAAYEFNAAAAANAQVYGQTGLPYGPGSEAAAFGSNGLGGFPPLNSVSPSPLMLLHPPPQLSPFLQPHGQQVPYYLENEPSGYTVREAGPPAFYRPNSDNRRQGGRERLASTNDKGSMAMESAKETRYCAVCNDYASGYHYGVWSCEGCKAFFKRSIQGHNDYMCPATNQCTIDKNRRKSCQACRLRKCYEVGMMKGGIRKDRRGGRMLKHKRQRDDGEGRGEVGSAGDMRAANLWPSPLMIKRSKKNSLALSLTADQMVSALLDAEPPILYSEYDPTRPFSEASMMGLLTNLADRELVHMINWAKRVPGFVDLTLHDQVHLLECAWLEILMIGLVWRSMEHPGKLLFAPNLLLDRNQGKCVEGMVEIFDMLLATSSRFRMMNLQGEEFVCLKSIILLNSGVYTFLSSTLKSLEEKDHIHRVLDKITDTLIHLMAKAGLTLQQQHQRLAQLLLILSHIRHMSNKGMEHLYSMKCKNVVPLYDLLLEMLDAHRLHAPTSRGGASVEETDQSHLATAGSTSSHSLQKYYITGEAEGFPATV
Chain of Thyrotropin receptor (Homo sapiens) (P16473 whole entry, looked up): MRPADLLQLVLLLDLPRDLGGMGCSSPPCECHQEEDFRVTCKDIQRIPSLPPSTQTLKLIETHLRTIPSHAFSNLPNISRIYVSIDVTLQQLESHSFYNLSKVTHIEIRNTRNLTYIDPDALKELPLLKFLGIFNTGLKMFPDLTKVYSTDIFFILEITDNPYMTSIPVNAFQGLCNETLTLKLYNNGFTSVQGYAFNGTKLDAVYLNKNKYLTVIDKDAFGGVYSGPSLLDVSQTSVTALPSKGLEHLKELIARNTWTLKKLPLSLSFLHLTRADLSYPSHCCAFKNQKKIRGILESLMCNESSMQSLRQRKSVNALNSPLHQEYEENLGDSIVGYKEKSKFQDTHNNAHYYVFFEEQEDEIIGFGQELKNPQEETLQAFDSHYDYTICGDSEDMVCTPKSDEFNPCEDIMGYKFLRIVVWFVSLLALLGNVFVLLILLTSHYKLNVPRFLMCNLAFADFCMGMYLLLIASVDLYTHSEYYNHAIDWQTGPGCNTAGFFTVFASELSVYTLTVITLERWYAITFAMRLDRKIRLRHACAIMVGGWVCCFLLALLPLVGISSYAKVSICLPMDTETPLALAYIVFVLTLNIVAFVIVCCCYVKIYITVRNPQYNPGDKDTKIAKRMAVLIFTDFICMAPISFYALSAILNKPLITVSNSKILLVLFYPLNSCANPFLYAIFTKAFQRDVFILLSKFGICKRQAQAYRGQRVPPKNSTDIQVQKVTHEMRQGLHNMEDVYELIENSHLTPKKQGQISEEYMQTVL

CC(=O)OC(C)C[N+](C)(C)C (stereo not drawn)
inactive: Potency [1] | Potency [2] | Potency [3] | Potency [4] | Potency [5] | Potency [6] | Potency [7] | Potency [8] | Potency [9] | Potency [10] | Potency [11] | Potency [12] | Potency [13] | Potency [14] | Potency [15]

CC12CC3CC(C)(C1)CC(N)(C3)C2
active: Potency [16] 16.8 µM
inactive: Potency [1] | Potency [2] | Potency [3] | Potency [4] | Potency [5] | Potency [6] | Potency [8] | Potency [9] | Potency [10] | Potency [11] | Potency [17] | Potency [12] | Potency [14] | Potency [15]

COc1ccc(CCN(C)CCCN2CCc3cc(OC)c(OC)cc3CC2=O)cc1OC
inactive: Potency [1] | Potency [2] | Potency [3] | Potency [4] | Potency [5] | Potency [6] | Potency [8] | Potency [9] | Potency [17] | Potency [12]

COc1ccc(C2C(=O)c3ccccc3C2=O)cc1
inactive: Potency [1] | Potency [2] | Potency [3] | Potency [4] | Potency [6] | Potency [9] | Potency [16] | Potency [10] | Potency [11] | Potency [18] | Potency [17] | Potency [12] | Potency [13]
active: Potency [5] 23.7 µM

Nc1nc2ccc(OC(F)(F)F)cc2s1
inactive: Potency [1] | Potency [2] | Potency [3] | Potency [4] | Potency [6] | Potency [7] | Potency [8] | Potency [16] | Potency [10] | Potency [11] | Potency [18] | Potency [17] | Potency [12] | Potency [14] | Potency [15]

C[C@@H]1C[C@H]2[C@@H]3CCC4=CC(=O)C=C[C@]4(C)[C@@]3(F)[C@@H](O)C[C@]2(C)[C@@]1(O)C(=O)COP(=O)(O)O
inactive: Potency [1] | Potency [2] | Potency [3] | Potency [4] | Potency [5] | Potency [6] | Potency [7] | Potency [8] | Potency [9] | Potency [10] | Potency [11] | Potency [18] | Potency [17] | Potency [12] | Potency [14] | Potency [15]

CC(C)(C)NCC(O)COc1cccc2c1C[C@H](O)[C@H](O)C2 (stereo partly drawn)
inactive: Potency [1] | Potency [2] | Potency [3] | Potency [4] | Potency [5] | Potency [6] | Potency [7] | Potency [8] | Potency [9] | Potency [16] | Potency [10] | Potency [11] | Potency [18] | Potency [12] | Potency [14] | Potency [15]

CN=C(N)NC(=O)Nc1c(C)cccc1C
inactive: Potency [1] | Potency [2] | Potency [3] | Potency [4] | Potency [5] | Potency [6] | Potency [7] | Potency [8] | Potency [16] | Potency [17] | Potency [12] | Potency [13] | Potency [14] | Potency [15]

CCCCC(CC)COS(=O)(=O)O (stereo not drawn)
inactive: Potency [1] | Potency [2] | Potency [3] | Potency [4] | Potency [5] | Potency [6] | Potency [8] | Potency [9] | Potency [16] | Potency [10] | Potency [11] | Potency [18] | Potency [17] | Potency [12] | Potency [13] | Potency [14] | Potency [15]

CC(C)(C)C(O)/C=C/c1ccc2c(c1)OCO2 (stereo not drawn)
inactive: Potency [1] | Potency [2] | Potency [3] | Potency [4] | Potency [5] | Potency [7] | Potency [8] | Potency [9] | Potency [16] | Potency [10] | Potency [11] | Potency [18] | Potency [12] | Potency [13] | Potency [14] | Potency [15]

CCCCCCCCCCCCCCN(C)C
inactive: activity change, negative = cytotoxicity [1] 0.479% [at 19 µM] | viability change, negative = cytotoxic [2] -2.29% [at 19 µM] | activity change, negative = inhibition [3] 15.5% [at 19 µM] | activity change, negative = inhibition [5] 1.53% [at 19 µM] | activity change, negative = cytotoxicity [6] 3.73% [at 19 µM] | viability change, negative = cytotoxic [7] -0.743% [at 19 µM] | viability change, negative = cytotoxic [8] 4.21% [at 19 µM] | activity change [9] 1.14% [at 18.9 µM, active compounds read high] | activity change, negative = inhibition [16] 19.6% [at 19 µM] | activation [10] -2.25% [at 19 µM] | activity, negative = inhibition [11] 3.58% [at 19 µM] | activity change, negative = cytotoxicity [18] -0.611% [at 19 µM] | activity change, negative = cytotoxicity [17] -12.9% [at 19 µM] | activity change, negative = cytotoxicity [12] -7.95% [at 19 µM] | activation [13] 2.36% [at 19 µM] | cAMP activity change [14] -2.36% [at 18.9 µM, active compounds read high] | activity change, negative = inhibition [15] -0.0954% [at 19 µM]

Cc1ccc(S(=O)(=O)NC(=O)NC2CCCCC2)cc1
inactive: Potency [1] | Potency [2] | Potency [3] | Potency [4] | Potency [5] | Potency [6] | Potency [7] | Potency [8] | Potency [16] | Potency [10] | Potency [11] | Potency [18] | Potency [17] | Potency [12] | Potency [13] | Potency [14] | Potency [15]

CO[C@@H]1[C@@H](OC)[C@H](C)[C@@](O)(CC(=O)O)O[C@H]1[C@H](C)[C@H]1O[C@@]2(CC[C@@](C)([C@H]3CC[C@@](C)([C@@H]4O[C@@H]([C@H]5O[C@](C)(O)[C@H](C)C[C@@H]5C)C[C@@H]4OC4C[C@H](OC)[C@@H](OC)[C@H](C)O4)O3)O2)C[C@H](O)[C@H]1C (stereo partly drawn)
active: Potency [1] 3.35 µM | Potency [2] 1.68 µM | Potency [3] 11.9 µM | Potency [7] 4.22 µM | Potency [8] 3.76 µM | Potency [16] 0.211 µM | Potency [11] 11.9 µM | Potency [18] 1.68 µM | Potency [17] 1.88 µM | Potency [12] 2.66 µM | Potency [15] 18.8 µM
inactive: Potency [4] | Potency [9] | Potency [10] | Potency [14]

CC(C)(C)CCCCCCOC(=O)c1ccccc1C(=O)OCCCCCCC(C)(C)C
inactive: Potency [1] | Potency [2] | Potency [3] | Potency [5] | Potency [6] | Potency [8] | Potency [9] | Potency [16] | Potency [10] | Potency [11] | Potency [18] | Potency [17] | Potency [12] | Potency [13] | Potency [14] | Potency [15]
